Reference: the supplement of paper PMC6089552
Hit rate of the full screen: of about 3,200 compounds, about 300 (9.4%) showed activity. What follows is part of a selection rich in actives, with near analogues and random picks from the rest.

System: A673/TR/shEF
Experiment: cell viability (LOESS-normalised, relative to median of negative controls) (log2 ratio); higher = more viable cells (less compound effect), active = hit call of the paper (over 3 MAD below the median)
Conditions: treatment time: 72 h
Procedure, shortened: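 For three days, A673/TR/shEF Ewing sarcoma cells in 384-well plates (1,500 per well) were treated with library compounds at two or more concentrations or with DMSO controls, after doxycycline had been added or withheld 24 h beforehand to induce EWS-FLI1 shRNA knockdown. Viability was read by CellTiter-Glo luminescence on an Envision reader. The data were LOESS-corrected per plate, divided by the median of negative controls and log2-transformed.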

[1] = 0.25 µM, library screen: screen1, EWS-FLI1 expression: high (no doxycycline)
[2] = 0.25 µM, library screen: screen1, EWS-FLI1 expression: low (doxycycline-induced shRNA knockdown)
[3] = 2.5 µM, library screen: screen1, EWS-FLI1 expression: high (no doxycycline)
[4] = 2.5 µM, library screen: screen1, EWS-FLI1 expression: low (doxycycline-induced shRNA knockdown)
[5] = 0.25 µM, library screen: screen2, EWS-FLI1 expression: high (no doxycycline)
[6] = 0.25 µM, library screen: screen2, EWS-FLI1 expression: low (doxycycline-induced shRNA knockdown)
[7] = 2.5 µM, library screen: screen2, EWS-FLI1 expression: high (no doxycycline)
[8] = 2.5 µM, library screen: screen2, EWS-FLI1 expression: low (doxycycline-induced shRNA knockdown)
[9] = 0.025 µM, library screen: screen2, EWS-FLI1 expression: high (no doxycycline)
[10] = 0.025 µM, library screen: screen2, EWS-FLI1 expression: low (doxycycline-induced shRNA knockdown)
[11] = 0.103 µM, library screen: screen3, EWS-FLI1 expression: high (no doxycycline)
[12] = 0.103 µM, library screen: screen3, EWS-FLI1 expression: low (doxycycline-induced shRNA knockdown)
[13] = 0.308 µM, library screen: screen3, EWS-FLI1 expression: high (no doxycycline)
[14] = 0.308 µM, library screen: screen3, EWS-FLI1 expression: low (doxycycline-induced shRNA knockdown)
[15] = 0.926 µM, library screen: screen3, EWS-FLI1 expression: high (no doxycycline)
[16] = 0.926 µM, library screen: screen3, EWS-FLI1 expression: low (doxycycline-induced shRNA knockdown)
[17] = 2.8 µM, library screen: screen3, EWS-FLI1 expression: high (no doxycycline)
[18] = 2.8 µM, library screen: screen3, EWS-FLI1 expression: low (doxycycline-induced shRNA knockdown)
[19] = 8.3 µM, library screen: screen3, EWS-FLI1 expression: high (no doxycycline)
[20] = 8.3 µM, library screen: screen3, EWS-FLI1 expression: low (doxycycline-induced shRNA knockdown)
[21] = 25 µM, library screen: screen2, EWS-FLI1 expression: high (no doxycycline)
[22] = 25 µM, library screen: screen2, EWS-FLI1 expression: low (doxycycline-induced shRNA knockdown)
[23] = 25 µM, library screen: screen3, EWS-FLI1 expression: high (no doxycycline)
[24] = 25 µM, library screen: screen3, EWS-FLI1 expression: low (doxycycline-induced shRNA knockdown)
[25] = 0.025 µM, library screen: screen1, EWS-FLI1 expression: high (no doxycycline)
[26] = 0.025 µM, library screen: screen1, EWS-FLI1 expression: low (doxycycline-induced shRNA knockdown)
[27] = 25 µM, library screen: screen1, EWS-FLI1 expression: high (no doxycycline)
[28] = 25 µM, library screen: screen1, EWS-FLI1 expression: low (doxycycline-induced shRNA knockdown)

Measured: cell viability (log2)

CC(C)N1C(=O)c2ccccc2NS1(=O)=O
inactive: [1] 0.113 | [2] 0.086 | [3] 0.0391 | [4] 0.0775

C/C=C(/C)C(=O)O[C@H]1C(C)=C2[C@H]([C@@H]1OC(=O)CCCCCCC)[C@@](C)(OC(C)=O)C[C@H](OC(=O)CCC)[C@@]1(O)[C@H]2OC(=O)[C@@]1(C)O
active: [5] -3.16 | [6] -2.76 | [7] -3.49 | [8] -2.81

CN1C(=O)CN=C(c2ccccc2)c2cc(Cl)ccc21
inactive: [1] 0.0871 | [2] 0.0866 | [3] 0.123 | [4] 0.0545

C[C@]12CC[C@H]3[C@@H](CCC4=CC(=O)CC[C@@]43C)[C@@H]1CC[C@@H]2O
inactive: [1] 0.0751 | [2] -0.0159 | [3] 0.0937 | [4] -0.0498

O=c1cccc2n1CC1CC2CN2CCCCC12 (centres undefined)
inactive: [1] 0.16 | [2] 0.0123 | [3] 0.153 | [4] 0.0958

NCCc1cc(O)c(O)cc1O
inactive: [1] 0.0637 | [2] 0.155 | [3] 0.144 | [4] 0.129

CC(=O)OCC1=C(C(=O)O)N2C(=O)[C@@H](NC(=O)CCC[C@@H](N)C(=O)O)[C@H]2SC1
inactive: [5] 0.263 | [6] 0.114 | [7] 0.155 | [8] 0.174

CC[C@@]1(O)C(=O)OCc2c1cc1n(c2=O)Cc2cc3ccccc3nc2-1
inactive: [9] -0.0654 | [10] 0.049 | [12] -0.0714
active: [11] -1.01 | [1] -2.18 | [2] -0.586 | [5] -2.99 | [6] -0.42 | [13] -2.37 | [14] -0.543 | [15] -3.61 | [16] -0.88 | [3] -1.57 | [4] -0.388 | [7] -3.53 | [8] -0.945 | [17] -4.24 | [18] -1.16 | [19] -4.26 | [20] -1.3 | [21] -4.09 | [22] -1.25 | [23] -4.26 | [24] -2.33

C[C@]12CCC(=O)C=C1C=CC1C2CC[C@@]2(C)C1CC[C@@]2(O)CCC(=O)O (some centres undefined)
inactive: [1] 0.0813 | [2] -0.0168 | [3] 0.15 | [4] -0.00183

O=C(O)CCCc1ccc(N(CCCl)CCCl)cc1
active: [21] -0.0762
inactive: [9] 0.0942 | [10] 0.0711 | [1] 0.0971 | [2] 0.0808 | [5] 0.12 | [6] 0.0418 | [3] 0.142 | [4] 0.131 | [7] 0.101 | [8] 0.11 | [22] 0.0238

Cn1c(CCCC(=O)O)nc2cc(N(CCCl)CCCl)ccc21
inactive: [11] 0.058 | [12] 0.0297 | [13] -0.00941 | [14] 0.026 | [15] -0.00645 | [16] 0.00947 | [17] -0.0453 | [18] -0.00369 | [19] 0.00708 | [20] 0.0974 | [23] -0.0533 | [24] 0.0463

N[C@@H](Cc1ccc(N(CCCl)CCCl)cc1)C(=O)O
inactive: [1] 0.0874 | [2] 0.0161 | [5] 0.175 | [6] 0.17 | [3] 0.00755 | [4] 0.0488 | [7] 0.22 | [8] 0.172

CC(=O)CC1CCCCN1 (centres undefined)
inactive: [1] 0.0906 | [2] -0.00634 | [3] 0.0756 | [4] -0.083

CC(=O)O[C@@H]1CC2C(C)(C)[C@H](O)C=C[C@]2(C)C2CC[C@]3(C)C(=CC(=O)O[C@H]3c3ccoc3)[C@@]21C (some centres undefined)
inactive: [1] 0.113 | [2] 0.0781 | [3] 0.222 | [4] 0.195

CCc1cccc(CC)c1N(COC)C(=O)CCl
inactive: [1] 0.0413 | [2] -0.00378 | [3] 0.0617 | [4] 0.0338

CC1(C)C(C=C(Cl)Cl)C1C(=O)OC(C#N)c1cccc(Oc2ccccc2)c1 (centres undefined)
active: [27] -0.287 | [28] -0.665
inactive: [25] 0.0827 | [26] 0.0478 | [1] 0.102 | [2] -0.0402 | [3] 0.0354 | [4] -0.0899

CC(C)C(C(=O)OC(C#N)c1cccc(Oc2ccccc2)c1)c1ccc(Cl)cc1 (centres undefined)
inactive: [25] 0.0912 | [26] 0.0926 | [1] 0.0365 | [2] 0.00166 | [3] 0.0694 | [4] 0.0411 | [27] 0.0435 | [28] 0.0476

CC1(C)[C@H](C(=O)O[C@H](C#N)c2cccc(Oc3ccccc3)c2)[C@@H]1C=C(Br)Br
inactive: [25] 0.0513 | [26] -0.0407 | [1] 0.047 | [2] 0.086 | [3] 0.112 | [4] 0.12 | [27] -0.0163 | [28] 0.0977
